Data from PubChem BioAssay (NCI).
This is part of a sample that, as a whole, favours compounds with a hit. Of some 83,000 tested, about 20% had one in any assay.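 The test compound was applied at a single concentration to cells in 96-well plates for 48 hours, and percent growth was recorded.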 Values without a mark were called inactive. Calls of active or inactive are those of the source. Rule for the calls: active = growth percent below 10; inactive = the rest.

The compounds below were run on MDA-MB-468 breast (assay: NCI-60 one-dose screen, 48 h (100 = growth as untreated, 0 = no growth, -100 = all killed)). Conditions: 10 µM unless noted.
With `CC(C)/C=C/CC[C@](C)(O)[C@H]1CC[C@]2(C)[C@@H]1CC[C@@H]1[C@@]3(C)C/C(=C/c4cccc(C(F)(F)F)c4)C(=O)C(C)(C)[C@@H]3CC[C@]12C` the growth was 104%.
With `COc1cc(-c2nn(-c3cccc(NC(=O)NCCNC(=O)c4cccc(C(F)(F)F)c4)c3)cc2-c2ccncc2)ccc1Cl` the growth was 7.11% (active).
In the case of `COc1ccc(CCN2C(=O)/C(=C/c3ccc(C4Oc5ccccc5C5CC(c6cccc(OC)c6)=NN54)cc3)SC2=S)cc1` (stereo unspecified), the growth is reported as 107%.
For `Cc1ccc(C=C2C(=O)NC(=O)NC2=O)cc1`, the growth was 108%.
Compound `CN1CCN(CCOc2ccc(-c3cnc4c(-c5ccc(C(F)(F)F)cc5)cnn4c3)cc2)CC1` has a growth of 42.1%.
With `Cc1ccc(NC(=S)N/C=C(\c2ccccc2)S(=O)Cc2ccccc2)c(C)c1` (stereo unspecified) the growth was 100%.
`Oc1[nH]c2ccccc2c1/C=c1/ccc2c(c1)N=C(c1cc(F)cc(F)c1)N=2` showed a growth of 20.6%.
For `CC1(C)CC[C@]2(C(N)=O)CC[C@]3(C)C(=CC[C@@H]4[C@@]5(C)C/C(=C/c6cccnc6)C(=O)C(C)(C)[C@@H]5CC[C@]43C)[C@@H]2C1`, the growth was -17.1% [100 µM] (active).
`CN(C)c1ccc(C(=C2C=CC(=[N+](C)C)C=C2)c2ccc(N(C)C)cc2)cc1` (tested in a mixture with another compound) was tested, and the growth was -95% (active).
For `CC12CC3CC1C(C(=O)O2)C3C(=O)O` (stereo unspecified), the growth was 103%.
With `CCOC(=O)C1OC1c1ccccc1` (stereo unspecified) the growth was 106%.
`CCOC(=O)c1cnc2cc(Cl)c(F)cc2c1Nc1cccc(NS(C)(=O)=O)c1` showed a growth of 87.6%.
Compound `CCOc1cc(CNc2ccc(N3CCOCC3)c(C(=O)O)c2)ccc1OC` has a growth of 94.7%.
For `O=C(/C=C/c1ccc(Oc2ccc(Br)cc2)cc1)c1ccc(Br)cc1`, the growth was 98.3%.
For `c1ccc(C(c2nc3ncncc3[nH]2)N2CSc3nc4ncncc4n3C2)cc1` (stereo unspecified), the growth was 7.36% (active).
`Cc1nc(Nc2n[nH]c3c2CN(C(=O)N[C@H](CN(C)C)c2ccccc2)C3(C)C)c2sccc2n1` was tested, and the growth was -44.3% (active).
Compound `Cc1ccc(NC(=O)c2sc3nc(C)c(Br)c(C)c3c2N)cc1` has a growth of 66.6%.
`Cc1cc(=O)oc2cc(OC(=O)N3CCN(C)CC3)ccc12` gave a growth of 107%.
With `CS(=O)(=O)c1cccc(-c2c(-c3cccc(OS(N)(=O)=O)c3)nc3sccn23)c1` the growth was 104%.
With `Cc1nc2c(=O)[nH]c(SCC(=O)Nc3cccc(F)c3)nc2[nH]c1=O` the growth was 98.9%.
With `COc1cc(-c2nc(SCCC(C)C)nc(NNC(=O)c3ccncc3)c2C#N)cc(OC)c1OC` the growth was 77.7%.
Compound `COc1cc(-c2n/c(=C\c3c(O)[nH]c4ccc(Cl)cc34)cc3c2=Nc2ccccc2-3)cc(OC)c1OC` has a growth of 30.5%.
In the case of `FC(F)(F)c1cc(-c2nnc3n2N=C(N2CCCC2)CS3)cc(C(F)(F)F)c1`, the growth is reported as 66.3%.
With `c1ccc(C2=Nc3ccccc3SC2)cc1` the growth was 122%.
Compound `CCOC(=O)C(Cc1ccc(OC)cc1)C(=O)OCC` has a growth of 55.3%.
Work on `C#C[C@]1(O)CC[C@H]2[C@@H]3CC=C4c5sc(Nc6nc(C)cc(OC)n6)nc5CC[C@]4(C)[C@H]3CC[C@@]21C` yielded a growth of 63.1%.
